Structures can show the parent of a compound that is named as a salt.
Experiments:
Assay in all cases: thermal shift delta Tm vs DMSO control; higher = stronger stabilization (binding)
Conditions in all cases: 12.5 µM; protein concentration 2 µM
LOC_OS01G57100-cb003 = tested on: LOC_OS01G57100-cb003
Summary of the method: (§1)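 Thermal shift values come from differential scanning fluorimetry on purified rice kinase domains made in E. coli, with melting temperatures obtained from Boltzmann fits. Samples of 19.5 μl held 2 μM kinase, 100 mM potassium phosphate pH 7.5, 150 mM NaCl, 10% glycerol, 5 × SYPRO Orange and compound in DMSO, and were heated from 25°C to 95°C at 0.05°C/s. Each shift is a triplicate mean relative to the DMSO-only protein sample.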

LOC_OS01G60330-cb001 = tested on: LOC_OS01G60330-cb001
Summary of the method: as §1

LOC_OS01G60700-cb002 = tested on: LOC_OS01G60700-cb002
Summary of the method: as §1

LOC_OS01G63280-cb003 = tested on: LOC_OS01G63280-cb003
Summary of the method: as §1

LOC_OS01G67340-cb003 = tested on: LOC_OS01G67340-cb003
Summary of the method: as §1

LOC_OS01G70970-cb002 = tested on: LOC_OS01G70970-cb002
Summary of the method: as §1

LOC_OS02G07810-cb001 = tested on: LOC_OS02G07810-cb001
Summary of the method: as §1

LOC_OS02G08530-cb003 = tested on: LOC_OS02G08530-cb003
Summary of the method: as §1

LOC_OS02G14120-cb001 = tested on: LOC_OS02G14120-cb001
Summary of the method: as §1

LOC_OS02G17970-cb001 = tested on: LOC_OS02G17970-cb001
Summary of the method: as §1

LOC_OS02G45750-cb003 = tested on: LOC_OS02G45750-cb003
Summary of the method: as §1

LOC_OS02G54510-cb004 = tested on: LOC_OS02G54510-cb004
Summary of the method: as §1

LOC_OS03G04050-cb001 = tested on: LOC_OS03G04050-cb001
Summary of the method: as §1

LOC_OS03G12390-cb001 = tested on: LOC_OS03G12390-cb001
Summary of the method: as §1

LOC_OS03G27990-cb004 = tested on: LOC_OS03G27990-cb004
Summary of the method: as §1

LOC_OS03G50450-cb001 = tested on: LOC_OS03G50450-cb001
Summary of the method: as §1

LOC_OS03G50810-cb003 = tested on: LOC_OS03G50810-cb003
Summary of the method: as §1

LOC_OS04G35114-cb001 = tested on: LOC_OS04G35114-cb001
Summary of the method: as §1

LOC_OS04G38480-cb003 = tested on: T1, LOC_OS04G38480-cb003
T1 sequence (whole entry): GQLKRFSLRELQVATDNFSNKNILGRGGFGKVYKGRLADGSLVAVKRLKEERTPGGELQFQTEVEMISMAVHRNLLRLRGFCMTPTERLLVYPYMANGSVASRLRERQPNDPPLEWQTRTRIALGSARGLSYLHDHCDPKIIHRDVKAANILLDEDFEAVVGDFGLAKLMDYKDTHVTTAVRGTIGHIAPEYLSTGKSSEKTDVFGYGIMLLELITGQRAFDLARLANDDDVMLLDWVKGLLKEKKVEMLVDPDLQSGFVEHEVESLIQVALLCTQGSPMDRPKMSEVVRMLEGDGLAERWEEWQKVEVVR
Summary of the method: as §1

LOC_OS04G41100-cb001 = tested on: T2, LOC_OS04G41100-cb001
T2 sequence (whole entry): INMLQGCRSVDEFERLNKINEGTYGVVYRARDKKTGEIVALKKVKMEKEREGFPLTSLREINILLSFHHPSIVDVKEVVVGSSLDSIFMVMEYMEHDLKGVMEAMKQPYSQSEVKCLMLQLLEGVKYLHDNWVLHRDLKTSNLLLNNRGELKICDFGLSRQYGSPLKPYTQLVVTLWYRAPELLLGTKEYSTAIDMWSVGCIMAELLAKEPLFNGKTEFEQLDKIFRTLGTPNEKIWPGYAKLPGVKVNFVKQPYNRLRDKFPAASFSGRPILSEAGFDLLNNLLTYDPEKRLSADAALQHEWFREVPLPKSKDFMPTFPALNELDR
Summary of the method: as §1
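Also: purified Escherichia coli-expressed rice kinase domain construct.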

Structure (SMILES)	thermal shift delta Tm (LOC_OS01G57100-cb003)	thermal shift delta Tm (LOC_OS01G60330-cb001)	thermal shift delta Tm (LOC_OS01G60700-cb002)	thermal shift delta Tm (LOC_OS01G63280-cb003)	thermal shift delta Tm (LOC_OS01G67340-cb003)	thermal shift delta Tm (LOC_OS01G70970-cb002)	thermal shift delta Tm (LOC_OS02G07810-cb001)	thermal shift delta Tm (LOC_OS02G08530-cb003)	thermal shift delta Tm (LOC_OS02G14120-cb001)	thermal shift delta Tm (LOC_OS02G17970-cb001)	thermal shift delta Tm (LOC_OS02G45750-cb003)	thermal shift delta Tm (LOC_OS02G54510-cb004)	thermal shift delta Tm (LOC_OS03G04050-cb001)	thermal shift delta Tm (LOC_OS03G12390-cb001)	thermal shift delta Tm (LOC_OS03G27990-cb004)	thermal shift delta Tm (LOC_OS03G50450-cb001)	thermal shift delta Tm (LOC_OS03G50810-cb003)	thermal shift delta Tm (LOC_OS04G35114-cb001)	thermal shift delta Tm (LOC_OS04G38480-cb003)	thermal shift delta Tm (LOC_OS04G41100-cb001)
C=CC(=O)Nc1cccc(Nc2nc(Nc3ccc(Oc4ccnc(C(=O)NC)c4)cc3)ncc2F)c1	2.13 °C	6.9 °C	1.08 °C	0.49 °C	0.92 °C	1.63 °C	0.76 °C	2.72 °C	6.96 °C	0.81 °C	0.72 °C	1.23 °C	0.77 °C	2.55 °C	0.98 °C	1.34 °C	2.61 °C	2.69 °C	3.42 °C	0.73 °C
CCN1CCN(Cc2ccc(Nc3ncc(F)c(-c4cc(F)c5nc(C)n(C(C)C)c5c4)n3)nc2)CC1	-0.28 °C	0.1 °C	0.59 °C	0.27 °C	0.39 °C	-0.01 °C	0.46 °C	2.49 °C	5.93 °C	0.23 °C	3.28 °C	0.25 °C	0.17 °C	1.39 °C	0.47 °C	0.16 °C	2.97 °C	2.79 °C	1.91 °C	5.62 °C
Oc1cc(O)cc(/C=C/c2ccc(O)c(O)c2)c1 [Piceatannol]	-0.61 °C	1.29 °C	1.12 °C	1.07 °C	0.13 °C	0.59 °C	1.77 °C	1.3 °C	0.89 °C	1.38 °C	-0.87 °C	0.68 °C	0.78 °C	-0.65 °C	0.48 °C	0.23 °C	0.47 °C	0.4 °C	1.45 °C	0.8 °C
Cc1ccc(NC(=O)c2ccc(CN3CCN(C)CC3)cc2)cc1Nc1nccc(-c2cccnc2)n1 [Imatinib (STI571)]	1.6 °C	0.71 °C	0.95 °C	0.65 °C	0.52 °C	0.38 °C	0.18 °C	1.39 °C	1.22 °C	0.21 °C	1.17 °C	0.22 °C	0.47 °C	-0.05 °C	0.26 °C	0.4 °C	0.42 °C	0.92 °C	0.88 °C	0.5 °C
COc1ccc(CC(=O)Nc2nc3c(s2)CCc2ccccc2-3)cc1OC	2.6 °C	0.9 °C	0.11 °C	0.2 °C	1.18 °C	0.74 °C	-0.24 °C	0.98 °C	2.82 °C	0.81 °C	1.49 °C	-0.24 °C	0.51 °C	0.4 °C	0.36 °C	0.29 °C	0.43 °C	0.71 °C	1.33 °C	0.15 °C
O=C(O)c1ccc2c(c1)nc(Nc1cccc(Cl)c1)c1ccncc12 [Silmitasertib (CX-4945)]	2.46 °C	4.93 °C	1.42 °C	1.39 °C	0.58 °C	0.36 °C	0.97 °C	1.24 °C	2.72 °C	1.95 °C	1.82 °C	1.5 °C	0.25 °C	4.4 °C	4.14 °C	0.83 °C	1.55 °C	6.87 °C	1.13 °C	0.77 °C
COc1ccc(CNC(=O)Nc2ncc([N+](=O)[O-])s2)cc1	1.87 °C	0.81 °C	1.38 °C	0.15 °C	0.55 °C	0.54 °C	1.25 °C	1.46 °C	-0.24 °C	1.43 °C	0.37 °C	-0.05 °C	0.67 °C	0.15 °C	0.48 °C	0.41 °C	0.22 °C	0.93 °C	1.93 °C	0.59 °C
CN1CC[C@H](c2c(O)cc(O)c3c(=O)cc(-c4ccccc4Cl)oc23)[C@H](O)C1 [Flavopiridol HCl]	1.91 °C	1.31 °C	0.43 °C	1.03 °C	0.26 °C	1.67 °C	1.12 °C	2.13 °C	2.4 °C	0.78 °C	1.65 °C	0.99 °C	0.18 °C	2.02 °C	1.25 °C	0.4 °C	0.81 °C	1.99 °C	1.82 °C	0.56 °C
CCS(=O)(=O)N1CCN(c2ccc(Nc3ncc(C(N)=O)c(NC4CC4)n3)cc2)CC1	0.76 °C	9.63 °C	1.4 °C	1.68 °C	3.04 °C	7.22 °C	0.35 °C	3.19 °C	5.36 °C	1.18 °C	8.46 °C	4.48 °C	0.19 °C	6.9 °C	5.89 °C	5.37 °C	4.92 °C	6.29 °C	2.13 °C	2.54 °C
O=C1NC(=O)/C(=C/c2cccc(C(F)(F)F)c2)S1	0.63 °C	0.3 °C	0.3 °C	0.28 °C	0.15 °C	0.3 °C	0.46 °C	0.44 °C	-0.36 °C	0.43 °C	0.26 °C	0.26 °C	0.76 °C	0.17 °C	0.26 °C	0.29 °C	0.08 °C	0.62 °C	-0.19 °C	0.43 °C
CCN1C(=O)CNc2ncc(-c3ccc(-c4nc[nH]n4)nc3C)nc21	1.53 °C	0.57 °C	0.53 °C	-0.65 °C	-0.28 °C	0.01 °C	0.72 °C	0.04 °C	-0.7 °C	0.77 °C	1.71 °C	-0.29 °C	-0.03 °C	-0.17 °C	-0.12 °C	-0.24 °C	-0.05 °C	0.7 °C	0.95 °C	-0.13 °C
CN1CCN(c2ccc3nc(-c4c(N)c5c(F)cccc5[nH]c4=O)[nH]c3c2)CC1 [Dovitinib (TKI-258, CHIR-258)]	-0.17 °C	10.3 °C	1.43 °C	0.59 °C	2.72 °C	3.99 °C	0.53 °C	2.72 °C	4.01 °C	-0.27 °C	13 °C	0.96 °C	0.58 °C	2.88 °C	4.19 °C	2.43 °C	4.84 °C	7.2 °C	1.57 °C	0.95 °C
COc1ccc(COc2ccc(Cc3cnc(N)nc3N)cc2OC)cc1	-0.05 °C	0.76 °C	1.06 °C	0.32 °C	0.31 °C	0.08 °C	0.34 °C	-0.15 °C	1.94 °C	1.56 °C	0.53 °C	0.05 °C	0.43 °C	-0.14 °C	0.29 °C	0.04 °C	0.55 °C	0.34 °C	1.41 °C	0.24 °C
